The whole screen tested about 360,000 compounds, of which about 4,500 (1.2%) were called active. Shown is part of a subset that was picked to be rich in actives. Values without a mark were called inactive. Rule as the data show it: active = inhibition above about 30%; inactive = the rest.
Experiment: GDH-TPI coupling enzyme inhibitors, primary screen, artefact control for M. tuberculosis FBA inhibitor project, biochemical, absorbance, full deck (AID 588335);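 also: 0% = DMSO wells and 100% = wells lacking the enzyme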
Details: GDH-TPI coupled enzyme counterscreen, NADH absorbance; at 4.8 µM; active compounds read high

| Compound | inhibition |
| --- | --- |
| CCC(C)C1(C2CCCC2)NC(=O)NC1=O (centres undefined) | 0.88% |
| COc1ccc(/C=C/C(=O)NC(=S)NN2CCCCC2c2cccnc2)cc1 (centres undefined) | 10.5% |
| O=C(COc1ccc2oc3c(c2c1)CCCC3)Nc1ccccn1 | -3.77% |
| O=C(NCC1CCCO1)/C(=C/c1ccc(Cl)cc1)NC(=O)c1ccccc1 (centres undefined) | 0% |
| O=C(CNC(=O)c1ccc(Br)o1)NCC1CCCO1 (centres undefined) | -4.74% |
| Cc1cc2c(C)nc(N/N=C/c3ccccc3)nc2o1 | 28.5% |
| COc1cc(NC(=O)C2=CC(c3ccco3)=NS(=O)(=O)N2C)cc(OC)c1OC | 30.4% |
| C[C@H]1CN([C@@H](C)CO)C(=O)CCCn2cc(nn2)CO[C@@H]1CN(C)S(=O)(=O)c1ccc(-c2ccccc2)cc1 | 5.15% |
| O=C1CSC(=S)N1/N=C/c1ccc(O)c([N+](=O)[O-])c1 | 1.6% |
| O=c1c2ccccc2nc2n1C(CSCc1cccc(C(F)(F)F)c1)CS2 (centres undefined) | 32.9% (active) |
| O=C(CN1CCOCC1)N1CCCc2c1c(=O)oc1ccc(OCc3ccccc3)cc21 | 31.5% (active) |
| COc1cc(C(=O)N/C(=C\c2cn(C)c3ccccc23)C(=O)N2CCOCC2)cc(OC)c1OC | 33.6% (active) |
| O=C1CC(C(=O)O)NC(=S)N1 (centres undefined) | -5.96% |
| CCc1ccc(-n2c(SCc3cc(=O)n4cc(Br)ccc4n3)nc3[nH]ncc3c2=O)cc1 | 24% |
| CN1C(=O)c2ccc(NC(=O)c3c(F)c(F)c(F)c(F)c3F)cc2C1=O | 10.2% |
| CC1CCN(C(=O)COC(=O)c2cc(=O)[nH]c3ccccc23)CC1 | 13.7% |
| COc1ccc(S(=O)(=O)N2CCCCCC2)cc1NC(=O)Cc1ccc(OC)c(OC)c1 | -2.16% |
| Cc1ccc(CNC(=O)CC(NC(=O)c2ccccc2)c2ccccc2)cc1 (centres undefined) | -12.7% |
| O=C(/C=C/c1ccc2c(c1)OCCO2)c1ccc(O)cc1 | 37.5% (active) |
| C=CCn1c(=NC(=O)c2ccc(S(=O)(=O)N3CCCC3)cc2)sc2cc(NC(C)=O)ccc21 | 28.4% |
| COc1ccc2nc(C)cc(Nc3cccc(C(=O)O)c3)c2c1 | 32.2% (active) |
| CCC(C)[C@H](NC(=O)N1c2ccccc2NC(=O)[C@@H]1C(C)C)C(=O)N[C@@H](Cc1ccccc1)C(=O)O (some centres undefined) | 10.8% |
| Cc1ccc(NC(=O)/C(=C\c2ccccc2)NC(=O)c2ccco2)cc1 | 21.3% |
| CN(C)c1ccc(C=NCCc2ccc(S(N)(=O)=O)cc2)cc1 | 54.4% (active) |

| Compound | inhibition |
| --- | --- |
| Cc1cccc(C)c1NC(=O)CNC(=O)c1ccc(N2CCOCC2)c([N+](=O)[O-])c1 | 1.79% |
| CCOC(=O)c1sc(NC(=O)C(CC)Sc2nccn2C)nc1C (centres undefined) | 10.2% |
| Cc1ccc(OCCCC(=O)Nc2ccc(S(=O)(=O)Nc3cc(C)nc(C)n3)cc2)cc1 | -1.42% |
| COc1ccc(C2=Nn3c(nnc3-c3ccccc3OC)SC2)cc1OC1CCCC1 | 31.1% (active) |
| CCOC(=O)N1CCN(C(=O)c2ccc3nc4cc(Cl)ccc4c(=O)n3c2)CC1 | -6.67% |
| COC(=O)C1(C)CC1(c1ccccc1)c1ccccc1 (centres undefined) | 4.61% |
| COc1ccc2[nH]c(C(=O)N/N=C/c3cc(OC)c(OC)c(OC)c3)cc2c1 | 63% (active) |
| CSc1ccc(/C=N/NC(=O)c2cccc(Cl)c2)cc1 | 31.8% (active) |
| CCOc1cc(/C=N/NC(=O)c2c(C)nc3ccc(Cl)cn23)ccc1O | 52.2% (active) |
| CCc1nnc(NC(=O)c2cc(S(=O)(=O)N3CCN(CC)CC3)ccc2Cl)s1 | 7.27% |
| CSc1ccccc1NC(=O)c1cnc2sc(C)cn2c1=O | 32.6% (active) |
| CS(=O)(=O)N1CCCC(C(=O)N2CCOCC2)C1 (centres undefined) | 5.31% |
| CCc1nnc(NC(=O)[C@@H](NC(=O)c2cccc(C)c2)C(C)C)s1 | -6.25% |
| O=C(CNC(=O)c1ccccc1)NCC(=O)OCc1ccc(Cl)cc1 | 4.85% |
| Cc1c(C(=O)NC2CCCCC2)oc2ccccc12 | 5.98% |
| CCOC(=O)c1c(C2CC2)csc1NC(=O)CSCc1c(C)noc1C | 1.16% |
| O=C(NCc1ccc2c(c1)OCO2)c1cc2c(s1)CS(=O)(=O)C2 | 3.7% |
| NC(=O)CSc1nnc(NC(=O)c2ccc(Br)o2)s1 | 32.8% (active) |
| NS(=O)(=O)c1ccc(NC(=O)COC(=O)c2cc3ccccc3oc2=O)cc1 | 32.9% (active) |
| CCC(C)Sc1nc2c(cnn2-c2ccc(F)cc2)c(=O)[nH]1 (centres undefined) | 8.15% |
| CCn1c(SCC(=O)Nc2ccc(Br)cc2)nc2sc3c(c2c1=O)CCN(C)C3 | 6.95% |
| Cc1c(C)c2c(OCC(=O)NCCCO)cc3c(c2oc1=O)CCC(C)(C)O3 | 15% |
| CC(Sc1nc2cc(Cl)ccc2s1)C(=O)Nc1ccc2c(c1)OCO2 (centres undefined) | 5.49% |
| CCOC(=O)Cn1c(O)c(N=NC(=O)CNC(=O)Cc2ccccc2)c2ccccc21 | 28.8% |

| Compound | inhibition |
| --- | --- |
| O=C(NC1CCCCC1)C1CCC(CNS(=O)(=O)c2ccccc2)CC1 (centres undefined) | -8.09% |
| CCOc1ccc(-n2c(SCC(=O)Nc3ccc(OC)cc3)nc3sc4c(c3c2=O)CCN(C)C4)cc1 | 19.9% |
| O=C(Oc1cccc(N2C(=O)C3C4c5ccccc5C(c5ccccc54)C3C2=O)c1)c1ccco1 (centres undefined) | 10.9% |
| CN1CCN(CCNC(=O)Nc2ccc([N+](=O)[O-])cc2)CC1 | 35.1% (active) |
| O=C(Nc1cc(C(F)(F)F)ccc1Cl)c1cc2nc3c(c(C(F)(F)F)n2n1)CCCC3 | -11.5% |
| COc1ccc(CNC(=O)c2c(C)cc(=O)oc2C)cc1OC | 5.96% |
| COc1cc(Cn2c3ccc(NC(=O)CC(C)c4ccccc4)cc3c(=O)n2C)ccc1F (centres undefined) | 4% |
| CCCCN(C(=O)C(CCSC)N1C(=O)c2ccccc2C1=O)c1c(N)n(CCC)c(=O)[nH]c1=O (centres undefined) | 6.94% |
| CC(C)(C)c1csc(NC2=NS(=O)(=O)c3ccccc32)n1 | 36.1% (active) |
| CC1CC(=NNC(=O)C2COc3ccccc3O2)CC(C)(C)C1 (centres undefined) | -8.18% |
| Cc1cccc(OCC(=O)NCCNC(=O)c2cccnc2)c1 | -7.55% |
| CCN(CC)c1ccc(/C=N/NC(=O)CNC(=O)c2cccs2)cc1 | 31.4% (active) |
| CC1(C(=O)Nc2cccc(Oc3ccccc3)c2)CCN1Cc1ccccc1Cl (centres undefined) | 11.5% |
| CCN(CC(=O)NC(C)C)C(=O)c1cc(S(=O)(=O)N2CCCCC2)ccc1N1CCCCC1 | 2.16% |
| CCN(CCn1cccn1)Cc1cn[nH]c1-c1ccc(OC)cc1F | 0.63% |
| Cc1cc(=O)[nH]c(N/N=C/c2c(C)nn(-c3ccccc3Cl)c2Cl)n1 | 3.41% |
| CCC1CCCCN1S(=O)(=O)Cc1ccccc1Cl (centres undefined) | 0.61% |
| CCOC(=O)c1c(C)[nH]c(C)c1C(=O)CSc1nc(N)cc(N)n1 | 5.66% |
| COc1ccccc1C1=CC(=O)CCC1 | 10.9% |
| CN(CCO)c1ccc(/C=N/Nc2nncc3ccccc23)cc1 | 15.2% |
| CCCNS(=O)(=O)c1ccc(CCC(=O)NCc2cccnc2)cc1 | 1.83% |
| Cc1c(/C=N/N2C(=O)C3C4C=CC(C4)C3C2=O)c2ccccc2n1C (centres undefined) | 21.5% |
| O=C(N/N=C/c1cc(Br)c(O)c([N+](=O)[O-])c1)C(O)(c1ccccc1)c1ccccc1 | 79.3% (active) |
| CCOc1ccc(-n2c(SCC(=O)OC)nc3sc4c(c3c2=O)CCN(C)C4)cc1 | 22.9% |

| Compound | inhibition |
| --- | --- |
| O=C(COc1cc(Cl)c(Cl)cc1Cl)NCCc1ccccn1 | 3.15% |
| O=C(CCN1C(=O)c2ccccc2C1=O)NCCCn1ccnc1 | -1.58% |
| COc1cccc(Nc2ncccc2C(=O)O)c1 | 11.1% |
| CN(C)CCCOc1ccc(-c2ccc3nccn3c2)cn1 | 6.19% |
| COc1ccc(CN2CCCC(C(=O)N3CCCCC3)C2)cc1 (centres undefined) | 4.14% |
| Nc1ccc(-c2nnc(-c3ccc(-c4ccccc4)cc3)o2)cc1 | 49.1% (active) |
| Cc1cc(=O)oc2c3c(cc(OCC(=O)NCc4ccccn4)c12)OC(C)(C)CC3 | 18.6% |
| CCOC(=O)C1=C(O)/C(=C/c2cc(C)n(-c3ccccc3)c2C)N=C1C | 2.64% |
| CCOC(=O)[C@H]1CCC[C@@H](NS(=O)(=O)c2ccc(NC(C)=O)cc2)C1 | -3.39% |
| COCCCNC(=S)N(Cc1ccccc1)Cc1ccc(F)cc1 | -5.1% |
| CCCc1ccc(OCc2ccc(C(=O)N/N=C/c3cccc([N+](=O)[O-])c3)o2)c(OC)c1 | 3.73% |
| CC(=O)c1ccc(OCCCC(=O)Nc2ccc(C)c(S(=O)(=O)N3CCOCC3)c2)cc1 | 7.22% |
| Cc1cccc(C(=O)OCC(=O)NCC(C)C)c1O | 2.88% |
| CCN(CC)CCNc1nc(-c2ccc(OC(F)F)cc2)c(C)s1 | 2.11% |
| COc1cc(-c2n[nH]c(=S)n2Cc2ccccc2)cc(OC)c1OC | 3.29% |
| Cc1cccc(C)c1NC(=O)CNC(=O)c1ccc2c(c1)OCCO2 | -1.08% |
| O=C(C1CCCO1)N1CCC(c2nc3ccccc3[nH]2)CC1 (centres undefined) | -7.92% |
| O=C1COc2ccc(C(=O)COC(=O)c3cccnc3Cl)cc2N1 | 1.57% |
| O=C(CCS(=O)(=O)c1cccc2nsnc12)N1CCN(c2ccccc2F)CC1 | 19.6% |
| CCOC(=O)c1sc(NC(=O)CSc2n[nH]c(CC)n2)nc1C | -0.63% |
| COc1ccc(CCC(=O)N2CCN(S(=O)(=O)c3ccc(OC)cc3)CC2)cc1 | 1.81% |
| O=C(CNC(=O)c1ccccc1Br)NNC(=O)c1cccs1 | -3.45% |

— PubChem BioAssay AID588335 (The Scripps Research Institute Molecular Screening Center, 2011)
